Reference: the supplement of paper PMC12494721
Structures can show the parent of a compound that is named as a salt.

What was measured:
Settings in all cases: 20 µM; incubation time: 27 h, anaerobic, 37 °C;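 for the amine columns active = adjusted P below 0.05 in both replicates with a change the same way and a mean fold change under 0.8 or over 1.25; inactive = the rest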
[1] = system: Clostridium sporogenes DSM 1664; test: growth (OD595) fold change vs plate DMSO controls (fold change (ratio)); higher = more growth
How it was run: (§1)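 Each value is the mean of 2 biological replicates, and fold changes above 1.5 were set to NA. The underlying readings were taken at 595 nm from shaken anaerobic mGAM cultures in 96-well plates after 27 h at 37 °C. They were blank-subtracted, corrected for compound background using 20 µM compound solutions in water, and converted to OD with a calibration factor of 5. Growth is the fold change relative to the median of the plate DMSO controls.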

Escherichia coli IAI1 [2] = test: as above
How it was run: as §1

[3] = system: Klebsiella aerogenes DSM 30053; test: as above
How it was run: as §1

[4] = system: Ruminococcus gnavus DSM 108212; test: as above
How it was run: as §1

[5] = system: Klebsiella aerogenes DSM 30053; test: fold change of Histamine concentration vs plate DMSO controls (fold change (ratio)); higher = more amine produced, active = hit call of the paper (significant change in both replicates, either direction)
How it was run: (§2)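 Amines were quantified by LC–triple-quadrupole MS in dynamic MRM mode against external calibration curves, with drift correction within each batch. The samples were whole anaerobic mGAM cultures of four gut bacterial strains, grown for 27 h at 37 °C in 80 µL wells and extracted with cold acetonitrile/methanol with 0.1% formic acid, then centrifuged. Values are reported as fold change over DMSO controls on the same plate. The mean of 2 biological replicates is given.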

[6] = system: Clostridium sporogenes DSM 1664; test: fold change of Tryptamine concentration vs plate DMSO controls (fold change (ratio)); higher = more amine produced, active = hit call of the paper (significant change in both replicates, either direction)
How it was run: as §2

[7] = system: Ruminococcus gnavus DSM 108212; test: as above
How it was run: as §2

Escherichia coli IAI1 [8] = test: fold change of Putrescine concentration vs plate DMSO controls (fold change (ratio)); higher = more amine produced, active = hit call of the paper (significant change in both replicates, either direction)
How it was run: as §2

[9] = system: Klebsiella aerogenes DSM 30053; test: as above
How it was run: as §2

Escherichia coli IAI1 [10] = test: fold change of Cadaverine concentration vs plate DMSO controls (fold change (ratio)); higher = more amine produced, active = hit call of the paper (significant change in both replicates, either direction)
How it was run: as §2

[11] = system: Klebsiella aerogenes DSM 30053; test: as above
How it was run: as §2

[12] = system: Ruminococcus gnavus DSM 108212; test: fold change of 2-Phenylethylamine concentration vs plate DMSO controls (fold change (ratio)); higher = more amine produced, active = hit call of the paper (significant change in both replicates, either direction)
How it was run: as §2

Row | Compound | growth [1] | growth (Escherichia coli IAI1 [2]) | growth [3] | growth [4] | fold change of Histamine concentration [5] | fold change of Tryptamine concentration [6] | fold change of Tryptamine concentration [7] | fold change of Putrescine concentration (Escherichia coli IAI1 [8]) | fold change of Putrescine concentration [9] | fold change of Cadaverine concentration (Escherichia coli IAI1 [10]) | fold change of Cadaverine concentration [11] | fold change of 2-Phenylethylamine concentration [12]
1 | CC(C)(N)Cc1ccccc1 [Phentermine hydrochloride] | 0.937 | 0.981 | 1.24 | 0.221 | 0.896 (inactive) | 1.03 (inactive) | 0.176 (active) | 0.983 (inactive) | 1.01 (inactive) | 1.05 (inactive) | 1.05 (inactive) | 0.213 (active)
2 | CCC(=O)Nc1ccc(Cl)c(Cl)c1 | 0.942 | 0.949 | 0.942 | 1.01 | 1.11 (inactive) | 0.963 (inactive) | 1.02 (inactive) | 1.01 (inactive) | 0.863 (inactive) | 0.929 (inactive) | 1.16 (inactive) | 1.13 (inactive)
3 | O=C(O)C(F)(F)C(F)(F)C(F)(F)C(F)(F)C(F)(F)C(F)(F)C(F)(F)C(F)(F)C(F)(F)F [PFDeA (Perfluorodecanoic acid)] | 1.11 | 1.04 | 1.04 | 1.24 | 1.02 (inactive) | 0.916 (inactive) | 0.999 (inactive) | 1.02 (inactive) | 0.996 (inactive) | 1.01 (inactive) | 1 (inactive) | 0.962 (inactive)
4 | CCOP(=S)(OCC)Oc1nc(Cl)c(Cl)cc1Cl | 1.13 | 0.998 | 1.04 | 0.945 | 0.882 (inactive) | 1.01 (inactive) | 0.936 (inactive) | 0.986 (inactive) | 1.01 (inactive) | 1.03 (inactive) | 1.02 (inactive) | 0.873 (inactive)
5 | Nc1c(Cl)c(F)nc(OCC(=O)O)c1Cl | 0.964 | 1.01 | 1.05 | 1.03 | 0.96 (inactive) | 1.03 (inactive) | 1.04 (inactive) | 0.986 (inactive) | 0.955 (inactive) | 0.95 (inactive) | 1.01 (inactive) | 1.05 (inactive)
6 | C[N+](C)(C)CCCl | 1.05 | 0.994 | 0.986 | 0.97 | 1.01 (inactive) | 1.03 (inactive) | 1.06 (inactive) | 0.949 (inactive) | 0.82 (inactive) | 0.863 (inactive) | 1.08 (inactive) | 1.06 (inactive)
7 | COP(=O)(OC)OC=C(Cl)Cl | 1.05 | 1.03 | 0.995 | 1.07 | 0.89 (inactive) | 1.05 (inactive) | 1.06 (inactive) | 0.985 (inactive) | 0.921 (inactive) | 0.964 (inactive) | 1.06 (inactive) | 1.07 (inactive)
8 | CC(O)(CS(=O)(=O)c1ccc(F)cc1)C(=O)Nc1ccc(C#N)c(C(F)(F)F)c1 (configuration not stated) [Bicalutamide] | 1.06 | 1.01 | 1.08 | 1.15 | 0.914 (inactive) | 1.09 (inactive) | 1.06 (inactive) | 1.08 (inactive) | 0.973 (inactive) | 1.01 (inactive) | 1.02 (inactive) | 1.04 (inactive)
9 | Cc1cc(C)nc(Nc2ccccc2)n1 | 0.995 | 1.06 | 0.999 | 1.01 | 0.986 (inactive) | 1 (inactive) | 1 (inactive) | 1.05 (inactive) | 1.02 (inactive) | 1.05 (inactive) | 1.02 (inactive) | 1.04 (inactive)
10 | CCNC1(c2cccs2)CCCCC1=O (configuration not stated) [Tiletamine hydrochloride] | 1.04 | 1 | 0.995 | 1.15 | 1.03 (inactive) | 1.04 (inactive) | 1.02 (inactive) | 0.955 (inactive) | 1.01 (inactive) | 0.995 (inactive) | 1.01 (inactive) | 1 (inactive)
11 | CC1(C)C(C=C(Cl)Cl)C1C(=O)OC(C#N)c1ccc(F)c(Oc2ccccc2)c1 (mixture of isomers) | 0.877 | 1.01 | 0.965 | 1 | 1.09 (inactive) | 0.985 (inactive) | 0.996 (inactive) | 0.971 (inactive) | 1.03 (inactive) | 1.09 (inactive) | 1.02 (inactive) | 1.02 (inactive)
12 | CCNc1nc(Cl)nc(NC(C)C)n1 | 1.02 | 1.02 | 1 | 1.06 | 1.03 (inactive) | 0.98 (inactive) | 1.06 (inactive) | 0.961 (inactive) | 0.971 (inactive) | 0.849 (inactive) | 1 (inactive) | 1.1 (inactive)
13 | CC1(C)C(C=C(Cl)Cl)C1C(=O)OC(C#N)c1cccc(Oc2ccccc2)c1 (mixture of isomers) | 1.13 | 1.01 | 0.982 | 1.04 | 1.02 (inactive) | 0.975 (inactive) | 1.02 (inactive) | 0.971 (inactive) | 1.02 (inactive) | 0.994 (inactive) | 1.01 (inactive) | 1 (inactive)
14 | Oc1ccc(Cl)cc1Cc1cc(Cl)ccc1O | 0.8 | 0.854 | 0.898 | 0.861 | 1.12 (inactive) | 0.557 (inactive) | 0.513 (active) | 1.15 (inactive) | 0.996 (inactive) | 1.66 (active) | 0.986 (inactive) | 0.605 (inactive)
15 | C=CC[C@]1(O)CC[C@H]2[C@@H]3CCC4=CCCC[C@@H]4[C@H]3CC[C@@]21C [Allylestrenol] | 1.01 | 1.01 | 1.06 | 1.09 | 0.993 (inactive) | 1.03 (inactive) | 1.01 (inactive) | 0.977 (inactive) | 0.992 (inactive) | 0.924 (inactive) | 1.02 (inactive) | 1.1 (inactive)
16 | NCCc1c[nH]c2ccc(O)cc12 [Serotonin hydrochloride] | 0.937 | 0.985 | 0.99 | 0.934 | 1.1 (inactive) | 1.02 (inactive) | 1 (inactive) | 0.993 (inactive) | 1.08 (inactive) | 1.06 (inactive) | 1.06 (inactive) | 0.93 (inactive)
17 | CC[C@@H](C(N)=O)N1CCCC1=O [Levetiracetam] | 1.02 | 1.01 | 1.08 | 0.829 | 0.827 (inactive) | 1.06 (inactive) | 1.07 (inactive) | 1.06 (inactive) | 0.951 (inactive) | 1.02 (inactive) | 1.05 (inactive) | 1.07 (inactive)
18 | CCCC1COC(Cn2cncn2)(c2ccc(Cl)cc2Cl)O1 (configuration not stated) | 0.938 | 1.03 | 0.987 | 0.947 | 0.975 (inactive) | 1.04 (inactive) | 1.08 (inactive) | 0.977 (inactive) | 0.946 (inactive) | 0.939 (inactive) | 0.993 (inactive) | 1.17 (inactive)
19 | O=C1C=C(N(Cc2ccc(Cl)nc2)CC(F)F)CO1 | 0.968 | 1.01 | 0.997 | 0.923 | 1.02 (inactive) | 1.15 (inactive) | 1.1 (inactive) | 0.94 (inactive) | 1 (inactive) | 0.933 (inactive) | 1.01 (inactive) | 1.15 (inactive)
20 | CCCC(C)(COC(N)=O)COC(=O)NC(C)C (configuration not stated) [Carisoprodol] | 1.03 | 1.01 | 1.01 | 0.919 | 1.03 (inactive) | 1.01 (inactive) | 1.02 (inactive) | 1.02 (inactive) | 1 (inactive) | 1.02 (inactive) | 1 (inactive) | 1.05 (inactive)
21 | O=C(Nc1ccccc1-c1ccc(Cl)cc1)c1cccnc1Cl | 0.923 | 1.02 | 0.996 | 0.965 | 0.953 (inactive) | 0.954 (inactive) | 0.949 (inactive) | 1 (inactive) | 0.985 (inactive) | 0.979 (inactive) | 0.999 (inactive) | 0.916 (inactive)
22 | CC(C)OC(=O)C(C(=O)OC(C)C)=C1SCCS1 | 1.07 | 0.971 | 1.02 | 1.08 | 0.989 (inactive) | 0.999 (inactive) | 1 (inactive) | 1.02 (inactive) | 1 (inactive) | 0.976 (inactive) | 1 (inactive) | 0.956 (inactive)
23 | COP(=S)(OC)SCN1C(=O)c2ccccc2C1=O | 1.02 | 1.08 | 1.05 | 0.965 | 0.945 (inactive) | 1.03 (inactive) | 1.01 (inactive) | 1.01 (inactive) | 1.01 (inactive) | 0.997 (inactive) | 1.01 (inactive) | 1 (inactive)
24 | C=C1CC[C@@]2(O)[C@H]3Cc4ccc(O)c5c4[C@@]2(CCN3CC2CC2)[C@H]1O5 [Nalmefene hydrochloride] | 1.08 | 0.981 | 1.02 | 1.07 | 1.02 (inactive) | 0.942 (inactive) | 0.59 (inactive) | 0.99 (inactive) | 1.02 (inactive) | 1.03 (inactive) | 1.01 (inactive) | 0.578 (inactive)
25 | Oc1cc(Cl)ccc1Oc1ccc(Cl)cc1Cl [Triclosan] | 0.874 | 0.0332 | 0.299 | 1.21 | 0.0779 (active) | 0.699 (inactive) | 0.715 (active) | 0.258 (active) | 0.248 (active) | 1.13 (inactive) | 0.828 (inactive) | 0.734 (active)
26 | NC(=O)CN1CCCC1=O [Piracetam] | 1.08 | 0.995 | 0.984 | 1.11 | 1.04 (inactive) | 1.01 (inactive) | 1.02 (inactive) | 1.04 (inactive) | 1.01 (inactive) | 0.997 (inactive) | 0.985 (inactive) | 1.01 (inactive)
